# Results reported in paper PMC5700166.
# Residue numbers refer to the chain shown, from its start.
# Columns and labels:
# Assay in all cases: protein-binding microarray (PBM); PBM: ~300 nM protein, 6 mM HEPES pH 7.8, 80 mM KCl, 0.5 mM EDTA, 0.5 mM EGTA, 6% glycerol, 35 ng/ul poly-dIdC, 1% milk, 1 h, room temperature; Ap Aiptasia and Nv Nematostella (sea anemones) / Co Capsaspora / Aq Amphimedon (sponge) / Dm Drosophila / Hu human; RHD is the Rel homology domain; high values mean tight binding
# Details in all cases: dsDNA, one strand shown
# GST-Ap-NF-kB RHD = biological target: T1, GST-Ap-NF-kB RHD (Exaiptasia pallida (Aiptasia), UniProt A0A913YAJ5 2-422)
# T1 sequence: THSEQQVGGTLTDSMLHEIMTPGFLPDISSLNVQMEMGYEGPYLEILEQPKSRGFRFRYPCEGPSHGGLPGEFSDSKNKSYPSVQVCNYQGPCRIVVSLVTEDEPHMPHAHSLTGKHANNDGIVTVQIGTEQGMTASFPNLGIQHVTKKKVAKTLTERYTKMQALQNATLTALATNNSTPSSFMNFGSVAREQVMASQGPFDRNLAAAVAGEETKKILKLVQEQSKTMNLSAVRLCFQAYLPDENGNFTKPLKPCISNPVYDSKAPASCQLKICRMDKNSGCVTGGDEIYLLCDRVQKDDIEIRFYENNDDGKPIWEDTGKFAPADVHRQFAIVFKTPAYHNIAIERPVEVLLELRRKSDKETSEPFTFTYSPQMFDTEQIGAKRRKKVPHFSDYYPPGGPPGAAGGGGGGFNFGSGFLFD
# [1] = biological target: T2, GST-Nv-NF-kB (Cys allele) (Nematostella vectensis, UniProt E5G601 2-411)
# T2 sequence: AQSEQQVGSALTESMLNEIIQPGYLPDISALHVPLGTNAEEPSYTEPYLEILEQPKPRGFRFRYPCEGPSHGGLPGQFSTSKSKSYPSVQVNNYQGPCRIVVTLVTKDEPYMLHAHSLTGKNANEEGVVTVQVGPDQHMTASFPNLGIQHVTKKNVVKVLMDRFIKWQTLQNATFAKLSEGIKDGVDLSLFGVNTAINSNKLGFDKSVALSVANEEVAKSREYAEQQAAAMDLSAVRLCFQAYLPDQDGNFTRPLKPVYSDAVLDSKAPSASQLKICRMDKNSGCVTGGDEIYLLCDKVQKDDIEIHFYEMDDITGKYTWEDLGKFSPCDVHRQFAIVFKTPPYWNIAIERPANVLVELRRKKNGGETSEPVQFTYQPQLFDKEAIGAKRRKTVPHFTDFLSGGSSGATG
# [2] = biological target: T3, GST-Nv-NF-kB (Ser allele) (Nematostella vectensis, UniProt A7UNT2 2-411)
# T3 sequence: T2 sequence with Q21R, C66S, S207N, E215Q, V217A, E225K, A268E, D399E
# GST-Dm-Relish = biological target: T4, GST-Dm-Relish (Drosophila melanogaster, UniProt Q94527 99-473)
# T4 sequence: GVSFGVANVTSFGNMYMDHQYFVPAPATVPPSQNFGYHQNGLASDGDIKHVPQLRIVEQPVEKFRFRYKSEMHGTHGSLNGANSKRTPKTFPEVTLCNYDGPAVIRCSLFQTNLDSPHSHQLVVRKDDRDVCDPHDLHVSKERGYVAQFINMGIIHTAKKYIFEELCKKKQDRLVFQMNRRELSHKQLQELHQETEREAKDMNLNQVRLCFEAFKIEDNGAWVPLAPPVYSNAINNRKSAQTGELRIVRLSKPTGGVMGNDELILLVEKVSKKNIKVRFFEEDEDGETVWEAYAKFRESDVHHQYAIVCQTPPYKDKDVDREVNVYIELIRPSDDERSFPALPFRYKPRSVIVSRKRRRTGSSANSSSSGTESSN
# GST-Aq-NF-kB = biological target: T5, GST-Aq-NF-kB (Amphimedon queenslandica, UniProt A9Y5G7 2-389)
# T5 sequence: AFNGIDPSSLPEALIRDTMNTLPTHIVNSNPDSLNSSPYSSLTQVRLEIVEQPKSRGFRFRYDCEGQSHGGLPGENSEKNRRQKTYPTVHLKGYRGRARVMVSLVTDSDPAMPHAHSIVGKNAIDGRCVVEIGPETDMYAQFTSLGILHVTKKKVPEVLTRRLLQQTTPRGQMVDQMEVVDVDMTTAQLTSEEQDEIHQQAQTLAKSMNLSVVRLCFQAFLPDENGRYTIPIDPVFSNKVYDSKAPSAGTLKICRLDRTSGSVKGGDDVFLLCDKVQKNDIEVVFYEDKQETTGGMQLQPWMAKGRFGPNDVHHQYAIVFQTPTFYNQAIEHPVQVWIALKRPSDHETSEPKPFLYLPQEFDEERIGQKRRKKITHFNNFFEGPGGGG
# GST-Hu-p50 = GST-Hu-p50 (Homo sapiens, UniProt P19838 7-356)
# GST-Co-NF-kB = biological target: T6, GST-Co-NF-kB (Capsaspora owczarzaki, UniProt F1ARL5 200-546)
# T6 sequence: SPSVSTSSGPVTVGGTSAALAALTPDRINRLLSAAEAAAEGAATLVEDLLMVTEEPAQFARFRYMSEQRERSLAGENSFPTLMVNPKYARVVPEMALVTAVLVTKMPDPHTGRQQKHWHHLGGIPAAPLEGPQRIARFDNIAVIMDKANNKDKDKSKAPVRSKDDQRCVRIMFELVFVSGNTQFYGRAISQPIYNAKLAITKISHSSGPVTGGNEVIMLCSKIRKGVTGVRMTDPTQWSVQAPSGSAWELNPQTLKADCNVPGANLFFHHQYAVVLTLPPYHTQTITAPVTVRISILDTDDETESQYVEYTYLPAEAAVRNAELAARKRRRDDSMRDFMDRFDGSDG
# Chain of GST-Hu-p50 (P19838 7-356): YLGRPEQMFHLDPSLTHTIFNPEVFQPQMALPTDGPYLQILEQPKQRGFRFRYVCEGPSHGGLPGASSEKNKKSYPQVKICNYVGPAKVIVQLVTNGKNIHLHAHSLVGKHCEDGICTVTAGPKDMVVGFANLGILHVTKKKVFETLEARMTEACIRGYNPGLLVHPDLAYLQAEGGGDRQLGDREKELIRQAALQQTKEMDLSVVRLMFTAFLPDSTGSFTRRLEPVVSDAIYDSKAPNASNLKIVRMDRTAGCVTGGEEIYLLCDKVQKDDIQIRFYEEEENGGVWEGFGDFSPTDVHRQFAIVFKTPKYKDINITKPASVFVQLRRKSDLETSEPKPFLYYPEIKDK
Sequence,binding signal (GST-Ap-NF-kB RHD) [z-score],binding signal [1] [z-score],binding signal [2] [z-score],binding signal (GST-Dm-Relish) [z-score],binding signal (GST-Aq-NF-kB) [z-score],binding signal (GST-Hu-p50) [z-score],binding signal (GST-Co-NF-kB) [z-score]
CCGATTAACATCAGGGACATACCTGATGTTAATCGGGTCTTGATTCGCTTGACGCTGCTG,2.52,3.64,1.01,3.64,5.64,2.14,
CCGATTAACATCAAATATTCCCTTGATGTTAATCGGGTCTTGATTCGCTTGACGCTGCTG,5.14,6.37,6.41,3.18,5.56,4.16,3.47
CCGATTAACATCACGGTAATTCCTGATGTTAATCGGGTCTTGATTCGCTTGACGCTGCTG,1.42,2.05,2.65,5.3,4.04,1.7,
CCGATTAACATCAGGGGGGAAGATGATGTTAATCGGGTCTTGATTCGCTTGACGCTGCTG,4.86,5.5,5.9,3.64,4.85,4.98,7.62
CCGATTAACATCAGGGAATTTCATGATGTTAATCGGGTCTTGATTCGCTTGACGCTGCTG,5,7.17,7.08,4.49,5.84,5.25,3.61
CCGATTAACATCAGGGACTTCTATGATGTTAATCGGGTCTTGATTCGCTTGACGCTGCTG,5.47,6.35,7.05,3.93,5.24,5.28,
CCGATTAACATCAGGGAGTTCACTGATGTTAATCGGGTCTTGATTCGCTTGACGCTGCTG,2.23,2.42,1.78,5.79,4.22,2.32,
CCGATTAACATCAATCCCCACATTGATGTTAATCGGGTCTTGATTCGCTTGACGCTGCTG,3.58,4.03,3.93,2.63,2.58,3.86,2.61
CCGATTAACATCAGGGGTAACCCTGATGTTAATCGGGTCTTGATTCGCTTGACGCTGCTG,4.06,2.99,2.19,4.12,5.1,3.1,4.77
CCGATTAACATCAGGAGAGTACCTGATGTTAATCGGGTCTTGATTCGCTTGACGCTGCTG,1.28,2.32,3.99,2.54,3.47,2.62,
CCGATTAACATCAGGGGCTTTACTGATGTTAATCGGGTCTTGATTCGCTTGACGCTGCTG,4.24,5.11,3.48,7.41,5.73,4.83,
CCGATTAACATCACGGGAAAATCTGATGTTAATCGGGTCTTGATTCGCTTGACGCTGCTG,3.98,5.79,6.4,2.07,5.16,3.87,5.43
CCGATTAACATCACGGGGAAACCTGATGTTAATCGGGTCTTGATTCGCTTGACGCTGCTG,7.51,7.32,9.2,7.04,6.23,5.72,8.87
CCGATTAACATCACGGGATTACCTGATGTTAATCGGGTCTTGATTCGCTTGACGCTGCTG,3.75,1.79,2.51,5.47,4.66,1.16,
CCGATTAACATCATGGGGAAAAATGATGTTAATCGGGTCTTGATTCGCTTGACGCTGCTG,5.03,6.62,8.82,2.39,4.9,5.43,9.78
CCGATTAACATCAGGGTATTTTATGATGTTAATCGGGTCTTGATTCGCTTGACGCTGCTG,5.82,8.31,7.61,5.65,7.07,5.87,3.22
CCGATTAACATCAGGATAGCCCCTGATGTTAATCGGGTCTTGATTCGCTTGACGCTGCTG,4,4.29,2.73,2.38,5.49,3.65,
CCGATTAACATCAAGGGACTTTCTGATGTTAATCGGGTCTTGATTCGCTTGACGCTGCTG,7.14,9.44,8.36,7.3,7.13,5.98,
CCGATTAACATCACGAAAGTCCCTGATGTTAATCGGGTCTTGATTCGCTTGACGCTGCTG,6.26,6.77,7.54,5.86,5.78,5.45,
CCGATTAACATCAAGGGAACCCCTGATGTTAATCGGGTCTTGATTCGCTTGACGCTGCTG,5.4,3.13,1.95,9.38,5.18,3.12,
CCGATTAACATCAAGGTGTTTCCTGATGTTAATCGGGTCTTGATTCGCTTGACGCTGCTG,1.56,1.48,1.39,1.91,2.48,3.43,
CCGATTAACATCAGGGTTTTTAGTGATGTTAATCGGGTCTTGATTCGCTTGACGCTGCTG,2.02,1.3,2.09,2.9,2.58,1.99,
CCGATTAACATCAGGAAAGACCCTGATGTTAATCGGGTCTTGATTCGCTTGACGCTGCTG,2.17,4.11,1.92,4.41,6.37,3.3,
CCGATTAACATCAGGGACATCCCTGATGTTAATCGGGTCTTGATTCGCTTGACGCTGCTG,5.51,6.99,4.22,7.71,7.32,3.84,
